Measured values reported in the supplement of paper PMC6555819.

What was measured:
Test in all cases: PBM binding z-score (relative to random genomic background probes); higher = stronger binding; sequences stand for … in GC…GCGATTGACAGCGTAGAATGAAGG
[1] = tested on: PPARg:RXRa DBDmut IVT, anti-RXR (DBD mutation: RXRa K156A/R161A, NR concentration 270 nM, RXRa partner concentration 90 nM)
Method in brief: (§1)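 Scanned fluorescence from custom Agilent 4×180K protein-binding microarrays was regression-normalized. Binding z-scores use random background probes as reference. Ligand-free nuclear receptor dimers were incubated on the arrays for 1 h and detected with antibodies against each partner (one per run).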

[2] = tested on: PPARg:RXRa IVT, anti-PPARg (NR concentration 270 nM, RXRa partner concentration 90 nM)
Method in brief: as §1

[3] = tested on: PPARg DBDmut:RXRa IVT, anti-PPARg (DBD mutation: PPARg1 K132A/R137A, NR concentration 270 nM, RXRa partner concentration 90 nM)
Method in brief: as §1

[4] = tested on: PPARg DBDmut IVT, anti-PPARg (DBD mutation: PPARg1 K132A/R137A, NR concentration 270 nM)
Method in brief: as §1

[5] = tested on: PPARg homodimer (NR concentration 180 nM)
Method in brief: as §1

[6] = tested on: PXR:RXRa (NR concentration 270 nM, RXRa partner concentration 90 nM)
Method in brief: as §1

[7] = tested on: PXR homodimer (NR concentration 270 nM)
Method in brief: as §1

[8] = tested on: RARa:RXR (NR concentration 270 nM, RXRa partner concentration 90 nM)
Method in brief: as §1

[9] = tested on: RARa homodimer (NR concentration 270 nM)
Method in brief: as §1

[10] = tested on: RARb:RXRa (NR concentration 270 nM, RXRa partner concentration 90 nM)
Method in brief: as §1

[11] = tested on: RARb homodimer (NR concentration 270 nM)
Method in brief: as §1

[12] = tested on: RARg:RXRa (NR concentration 270 nM, RXRa partner concentration 90 nM)
Method in brief: as §1

[13] = tested on: RARg homodimer (NR concentration 270 nM)
Method in brief: as §1

[14] = tested on: RXRa DBDmut IVT, anti-RXR (DBD mutation: RXRa K156A/R161A, NR concentration 90 nM)
Method in brief: as §1

[15] = tested on: RXRa homodimer (NR concentration 180 nM)
Method in brief: as §1

[16] = tested on: THRa:RXRa (NR concentration 90 nM, RXRa partner concentration 90 nM)
Method in brief: as §1

[17] = tested on: THRa homodimer (NR concentration 90 nM)
Method in brief: as §1

[18] = tested on: VDR homodimer (NR concentration 270 nM)
Method in brief: as §1

Row | Sequence | PBM binding z-score [1] | PBM binding z-score [2] | PBM binding z-score [3] | PBM binding z-score [4] | PBM binding z-score [5] | PBM binding z-score [6] | PBM binding z-score [7] | PBM binding z-score [8] | PBM binding z-score [9] | PBM binding z-score [10] | PBM binding z-score [11] | PBM binding z-score [12] | PBM binding z-score [13] | PBM binding z-score [14] | PBM binding z-score [15] | PBM binding z-score [16] | PBM binding z-score [17] | PBM binding z-score [18]
1 | CCTATTAGTTGACCATAAGGGCAACCGGAGCTCG | 0.164 | 0.489 | -0.0255 | 0.00899 | 1.98 | 0.686 | 0.931 | 0.893 | 2.04 | 1.72 | 2.03 | 1.22 | 1.19 | 0.709 | 0.658 | 1.87 | 1.53 | 1.15
2 | CGAAAGAGGGCATGAGTTGATAGCAAATGCCGAT | 2.11 | 1.03 | 0.384 | -0.376 | -0.223 | 0.604 | -0.0785 | 0.777 | -0.0626 | 2.08 | 1 | 1.76 | 1.96 | 1.67 | 1.27 | 0.416 | -0.334 | 1.1
3 | TAGCCTAGGTCAGATCGGGCCAATATACGCTATA | 0.525 | 1.37 | -0.296 | -0.715 | 0.782 | 2.21 | -0.489 | 1.9 | -0.0136 | 2.94 | 2.28 | 2.9 | 3.4 | -0.355 | 1.51 | 4.32 | 0.165 | -0.261
4 | GGAATGAGGGCAAGTTGATAGCAGAGTTTGATGG | 4.98 | 3.82 | 1.16 | -0.0155 | 1.37 | 1.05 | 1.87 | 0.695 | 0.0185 | 2.64 | 1.65 | 1.55 | 2.21 | 2.79 | 1.04 | 1.85 | 1.02 | 2.22
5 | ATCTCTAGGTAACCAAGTTCAGTGACTGCCGAAC | 4.09 | 2.78 | 0.981 | 0.674 | 1.09 | 2.14 | 2.22 | 0.968 | 1.12 | 1.14 | 1.39 | 0.744 | 0.871 | 1.24 | 0.577 | 1.46 | 1.03 | 2.9
6 | CCGACTGGGGCATAGGGTTACCATAAGCCAGCCC | 2.48 | 3.41 | -0.334 | -1.39 | 0.589 | 0.141 | -0.597 | 0.817 | -1.05 | 1.25 | 0.968 | 1.34 | 0.885 | -1.32 | 1.21 | 0.957 | -0.244 | -1.05
7 | CGAACTAGGTCAGAACAGCACAGTGAAGGATGAT | 7.06 | 7 | 0.891 | 0.278 | 0.531 | 0.247 | -0.0288 | 0.419 | 0.0797 | 2.92 | 1.96 | 2.44 | 3.04 | 0.779 | 1.28 | 1.16 | 0.326 | 0.463
8 | TTACCAAGGTGCGCTGAGGTCGTTGATCCAACTC | -0.264 | 0.111 | -0.817 | -0.343 | -0.175 | 2.58 | 1.74 | 1.4 | -0.803 | 0.681 | 1.13 | 0.294 | -0.0595 | 1.12 | 0.936 | 3.59 | 1.87 | 3.64
9 | AATACAGGGTCACTAGGCCAGTGTAGGTACGAAT | 4.34 | 5.58 | 1.71 | 1.25 | 2.55 | 3.37 | 0.255 | 4.63 | 0.647 | 4.13 | 3.48 | 5.29 | 5.09 | 2.82 | 6.04 | 3.4 | 1.26 | 2.89
10 | TCTGCTAGGTCAACGATAGTCAGCTAATCTGCTA | 4.19 | 4.2 | 0.616 | 0.703 | 0.481 | 1.31 | -0.482 | 1.98 | -0.872 | 3.99 | 2.84 | 3.9 | 4.6 | 0.919 | 2.63 | 2.67 | 0.277 | -0.234
11 | TCTTGTAGATCAATGGAGGTTAAGAAAGTGCGCT | 2.04 | 1.57 | 0.0784 | 1.12 | -0.199 | 2.58 | 0.0457 | 1.16 | 0.49 | 0.504 | 0.785 | 0.419 | 0.147 | 0.79 | 0.919 | 2.03 | -0.299 | 0.227
12 | TCTCGTAGATCAACAGGAGGTTAAGAAAGATCGA | 1.41 | 0.00538 | 0.397 | -0.0394 | 0.0333 | 0.901 | -0.13 | 1.21 | 0.12 | 0.48 | 0.63 | 0.917 | 0.145 | 0.538 | 1.01 | 0.902 | -0.325 | -0.382
13 | TGAATGAGGTTATAAGATCAAGGAACGTTGCAAA | 1.04 | 1.84 | 0.592 | 0.326 | 0.811 | 0.776 | -0.0343 | 1.37 | 0.338 | 1.18 | 0.308 | 1.58 | 0.824 | 0.325 | 2.15 | 1.84 | 0.279 | 0.367
14 | AGACCGAGGGCACGCTGAGTTGATAGCAGAGTAG | 1.14 | 1.33 | -0.432 | -1.3 | 0.2 | 1.52 | -0.245 | 0.998 | -0.487 | 2.61 | 1.33 | 2.22 | 2.06 | 1.49 | 1.31 | 1.77 | -0.237 | 1.75
